Test results as given in PubChem BioAssay AID687022 (Broad Institute, 2013).
The whole screen tested about 1,000 compounds, of which about 360 (36%) were called active.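 How the source made its calls: active means Fitted curve of melting temperature shift crosses the 1.0 threshold at or below the sample's highest valid tested concentration; inconclusive means Flat fit with activity 30 to 70, or invalid fit; inactive means Opposite direction, flat within 30, or no crossing.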 Not all results are given here.

biological target: Fibroblast growth factor 22 (Homo sapiens) (UniProt Q9HCT0); test: FGF22 ligand-induced thermal stabilization – biophysical, thermal shift, cherry-pick, FGF22 synaptogenesis inhibitor project, dose response (AID 687022); details: recombinant FGF22 thermal shift, SYPRO orange melting; series mostly up to 38 µM; further: reference of the scale not given here
Sequence (Q9HCT0 whole entry, looked up): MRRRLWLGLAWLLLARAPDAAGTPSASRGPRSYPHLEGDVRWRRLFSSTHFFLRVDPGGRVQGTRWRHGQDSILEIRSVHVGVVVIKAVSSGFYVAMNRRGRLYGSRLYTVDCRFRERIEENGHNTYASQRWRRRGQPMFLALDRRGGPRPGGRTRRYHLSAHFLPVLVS

SMILES	Tm shift activity
CC(C)(CNS(=O)(=O)c1ccc2c(c1)OCCO2)N1CCOCC1	inactive
Cn1c(=O)[nH]c(=O)c2c1nc(SCC(O)CO)n2CCCc1ccccc1 (stereo not given)	inactive
Cc1[nH]c2ccccc2c1C(=O)C(=O)NCCOc1ccccc1	inactive
O=[N+]([O-])c1ccc(/C=N/Nc2ccc3ccccc3c2)o1	inactive
CCOC(=O)[C@@H]1[C@H]2COc3cc(OC)ccc3[C@H]2N2C(=O)N(c3ccc(C)cc3)C(=O)[C@]12C	inactive
C[C@H](CO)N1C[C@H](C)[C@@H](CN(C)C(=O)Nc2cccc3ccccc23)Oc2c(NS(C)(=O)=O)cccc2C1=O	inactive
C[C@H]1CN([C@@H](C)CO)C(=O)c2cc(NC(=O)c3ccncc3)ccc2O[C@@H]1CN(C)S(=O)(=O)c1cn(C)cn1	inactive
C[C@H]1CN([C@@H](C)CO)C(=O)c2cc(NS(=O)(=O)c3ccccc3)ccc2O[C@@H]1CN(C)Cc1ccc(C(=O)O)cc1	inactive
CCCCn1cnc2c(SCc3cccc(F)c3)nc(N)nc21	inactive
O=C(COc1ccccc1)NCC(=O)NC1CCCCC1	inactive
O=C(C[C@@H]1CC[C@@H](NC(=O)Nc2cc(F)ccc2F)[C@H](CO)O1)NCCCN1CCOCC1	inactive
CCOC(=O)Cn1c2ccccc2n2nc(CCC(=O)O)c(=O)nc12	inactive
COCC(=O)N1C[C@@H]2[C@H](c3ccccc31)[C@H](CO)N2C(=O)c1ccccc1F	inactive
COc1ccccc1S(=O)(=O)N(C)C[C@@H]1Oc2cc(C#CCC(C)C)ccc2S(=O)(=O)N([C@@H](C)CO)C[C@H]1C	inactive
O=C(C[C@H]1C[C@@H]2c3cc(NC(=O)NC4CCCC4)ccc3O[C@@H]2[C@H](CO)O1)NCc1ccc2c(c1)OCO2	inactive
CCCNC(=O)COCc1cc(-c2ccc3c(c2)OCO3)on1	inactive
O=C(COC(=O)CSc1ccc([N+](=O)[O-])cc1)NCCC1=CCCCC1	inactive
O=C(NCC[C@@H]1CC[C@H](NC(=O)C2CCOCC2)[C@H](CO)O1)Nc1ccc(Cl)cc1	inactive
Cc1nn(-c2ccccc2)c(Cl)c1/C=N/NC(=O)c1cccnc1	inactive
COc1ccc(/C=N/NC(=O)c2cccc([N+](=O)[O-])c2)cc1OC	inactive
COc1ccc(NS(=O)(=O)c2cccc(C(=O)NN=Cc3ccc(OC)c(O)c3)c2)cc1	inactive
CC(=O)Nc1ccc(C(=O)N/N=C/c2cc(Br)cc(Br)c2O)cc1	inactive
O=C(N/N=C/c1c[nH]c2ccccc12)c1ccc2c(c1)OCCO2	inactive
Cc1c(/C=N\NC(=O)c2cccc(F)c2)cnn1C	inactive
CC1CC(CC(=O)NC(=S)Nc2ccccc2Cl)C(=O)O1 (stereo not given)	inactive
